In PubChem BioAssay (NCATS):
Several values for one entry are separate records, joined by “and”; a condition that tells them apart may be missing. Equal values may be shown once. Inconclusive results are not listed. Activity calls are given as the source filed them. Unless noted, the call rests on the fitted dose curve; in most records, active means well fitted curve in the direction sought with a large enough effect; inconclusive means small, poorly fitted or top-dose-only effect, or another doubt; inactive means no such curve, though single readings can be large; an effect the other way counts as inactive or inconclusive.

What was measured:
[1] = qHTS assay for measurement of the activity of small molecule inhibitors on Zika virus induced Caspase-3 activity in human iPSC derived neural progenitor cells (hNPCs) (AID 1224857); further: nearly all actives have a fitted effect of over 65% in size
Summary of the method: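 Percent inhibition of virus-induced caspase-3/7 luminescence (Caspase-Glo), scaled between uninfected cells and Zika-infected cells. hNPCs received compound 1 hr before ZIKV at 2 FFU/cell, with 6 hours infection at 37 C.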

[2] = qHTS assay for measurement of the activity of small molecule inhibitors on Zika virus induced Caspase-3 activity in human astrocytoma cells (AID 1224859)
Summary of the method: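 Luminescent caspase-3/7 read-out (30 min reagent, room temperature) in human SNB-19 cells infected 6 h with ZIKV (2 FFU/cell) after 1 h compound pre-incubation; Data were normalised to uninfected and infected wells.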

[3] = qHTS assay to identify small molecule inhibitors of chordoma cells - UCH-1 (AID 1259355); further: nearly all actives have a fitted effect of over 55% in size; further: potency means the concentration at half of the fitted maximal effect
Summary of the method: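 Luminescent ATP read-out (CellTiter-Glo, 30min at room temperature) measured viability of UCH-1 cells exposed for 48hr to test drugs at 15 concentrations, co-dosed with a five-agent combination of auranofin, camptothecin, doxorubicin, rubitecan and topotecan.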

[4] = qHTS assay to identify small molecule inhibitors of chordoma cells - UCH-2 (AID 1259356); further: potency means the concentration at half of the fitted maximal effect
[5] = P-glycoprotein substrates identified in KB-8-5-11 adenocarcinoma cell line, qHTS therapeutic library screen (AID 1346987); further: nearly all actives have a fitted effect of over 65% in size; further: potency means the concentration at half of the fitted maximal effect
Summary of the method: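 KB-8-5-11, a colchicine-selected P-gp-overexpressing KB-3-1 subline, was grown without colchicine for the assay. Cells were seeded at 500 cells/well, dosed in concentration-response and incubated 72 h at 37 degree C, 5% CO2. Viability was read by CellTiter-Glo luminescence.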

[6] = qHTS profiling of the MIPE4 collection as inhibitors of Plasmodium falciparum (HB3) proliferation (AID 743347; call rule not given here); conditions: P. falciparum HB3 in erythrocytes, SYBR Green DNA, 72 h; at 28.5 µM (top of the series)
Summary of the method: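 Erythrocytes infected with P. falciparum (0.3% parasitemia, 2.5% hematocrit) incubated with compounds 72 h at 37 C, 5% CO2. Lysis with saponin/Triton buffer containing SYBR Green I, overnight at room temperature in the dark; DNA fluorescence (485/535 nm) normalised to 0.29 uM artemisinin and DMSO.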

[7] = Natriuretic polypeptide receptor (hNpr1) antagonism - Pilot counterscreen GloSensor control cell line (AID 1347045; calls by dose curve)
Summary of the method: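 HEK293 cGMP GloSensor cells preloaded 2 h with 2% GloSensor reagent, then compound 30 min before baseline luminescence read. Stimulated with 50 uM sodium nitroprusside, 20 min at room temperature, then read again; counterscreen for Npr1 antagonism.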

[8] = molecular target: Atrial natriuretic peptide receptor 1 (Homo sapiens) (UniProt P16066); experiment: Natriuretic polypeptide receptor (hNpr1) antagonism - Pilot screen (AID 1347049; calls by dose curve;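 further: agonist-evoked cGMP luminescence read 20 min after hNppA addition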)
Atrial natriuretic peptide receptor 1 (Homo sapiens), sequence (P16066 whole entry, looked up): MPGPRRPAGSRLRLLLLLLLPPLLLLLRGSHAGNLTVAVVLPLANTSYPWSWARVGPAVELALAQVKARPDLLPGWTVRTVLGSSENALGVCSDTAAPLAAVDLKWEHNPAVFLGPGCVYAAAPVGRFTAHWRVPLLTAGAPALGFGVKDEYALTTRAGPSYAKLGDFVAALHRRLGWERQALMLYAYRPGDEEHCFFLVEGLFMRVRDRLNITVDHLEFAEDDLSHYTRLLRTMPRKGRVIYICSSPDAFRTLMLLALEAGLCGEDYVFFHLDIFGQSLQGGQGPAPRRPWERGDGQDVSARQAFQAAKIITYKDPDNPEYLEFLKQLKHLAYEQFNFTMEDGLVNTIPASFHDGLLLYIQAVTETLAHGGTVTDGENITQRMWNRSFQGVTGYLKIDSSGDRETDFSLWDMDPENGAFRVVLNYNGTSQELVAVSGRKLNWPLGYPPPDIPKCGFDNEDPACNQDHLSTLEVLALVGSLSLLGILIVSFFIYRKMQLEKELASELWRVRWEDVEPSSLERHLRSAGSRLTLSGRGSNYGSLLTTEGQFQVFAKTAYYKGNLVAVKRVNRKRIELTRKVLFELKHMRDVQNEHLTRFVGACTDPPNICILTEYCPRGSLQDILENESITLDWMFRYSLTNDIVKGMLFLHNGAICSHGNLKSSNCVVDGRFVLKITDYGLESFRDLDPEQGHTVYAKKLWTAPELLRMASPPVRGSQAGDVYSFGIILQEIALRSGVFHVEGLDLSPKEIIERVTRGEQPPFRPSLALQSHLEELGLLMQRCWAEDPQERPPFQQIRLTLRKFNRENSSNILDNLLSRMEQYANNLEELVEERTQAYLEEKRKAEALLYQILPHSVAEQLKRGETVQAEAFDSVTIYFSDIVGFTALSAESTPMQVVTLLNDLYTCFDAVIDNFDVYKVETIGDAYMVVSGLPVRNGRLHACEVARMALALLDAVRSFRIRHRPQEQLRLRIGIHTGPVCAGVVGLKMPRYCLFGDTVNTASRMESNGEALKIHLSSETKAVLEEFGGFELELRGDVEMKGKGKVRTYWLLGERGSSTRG
Summary of the method: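 HEK293 cells co-expressing hNpr1 and the GloSensor pGS-40F cGMP luciferase sensor were preloaded with 2% GloSensor reagent for 2 h. Compounds were added for 30 min at room temperature, then cells were stimulated with 0.1 nM hNppA for 20 min before luminescence readout.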

[9] = molecular target: Atrial natriuretic peptide receptor 2 (Homo sapiens) (UniProt P20594); experiment: Natriuretic polypeptide receptor (hNpr2) antagonism - Pilot subtype selectivity assay (AID 1347050; calls by dose curve)
Atrial natriuretic peptide receptor 2 (Homo sapiens), sequence (P20594 whole entry, looked up): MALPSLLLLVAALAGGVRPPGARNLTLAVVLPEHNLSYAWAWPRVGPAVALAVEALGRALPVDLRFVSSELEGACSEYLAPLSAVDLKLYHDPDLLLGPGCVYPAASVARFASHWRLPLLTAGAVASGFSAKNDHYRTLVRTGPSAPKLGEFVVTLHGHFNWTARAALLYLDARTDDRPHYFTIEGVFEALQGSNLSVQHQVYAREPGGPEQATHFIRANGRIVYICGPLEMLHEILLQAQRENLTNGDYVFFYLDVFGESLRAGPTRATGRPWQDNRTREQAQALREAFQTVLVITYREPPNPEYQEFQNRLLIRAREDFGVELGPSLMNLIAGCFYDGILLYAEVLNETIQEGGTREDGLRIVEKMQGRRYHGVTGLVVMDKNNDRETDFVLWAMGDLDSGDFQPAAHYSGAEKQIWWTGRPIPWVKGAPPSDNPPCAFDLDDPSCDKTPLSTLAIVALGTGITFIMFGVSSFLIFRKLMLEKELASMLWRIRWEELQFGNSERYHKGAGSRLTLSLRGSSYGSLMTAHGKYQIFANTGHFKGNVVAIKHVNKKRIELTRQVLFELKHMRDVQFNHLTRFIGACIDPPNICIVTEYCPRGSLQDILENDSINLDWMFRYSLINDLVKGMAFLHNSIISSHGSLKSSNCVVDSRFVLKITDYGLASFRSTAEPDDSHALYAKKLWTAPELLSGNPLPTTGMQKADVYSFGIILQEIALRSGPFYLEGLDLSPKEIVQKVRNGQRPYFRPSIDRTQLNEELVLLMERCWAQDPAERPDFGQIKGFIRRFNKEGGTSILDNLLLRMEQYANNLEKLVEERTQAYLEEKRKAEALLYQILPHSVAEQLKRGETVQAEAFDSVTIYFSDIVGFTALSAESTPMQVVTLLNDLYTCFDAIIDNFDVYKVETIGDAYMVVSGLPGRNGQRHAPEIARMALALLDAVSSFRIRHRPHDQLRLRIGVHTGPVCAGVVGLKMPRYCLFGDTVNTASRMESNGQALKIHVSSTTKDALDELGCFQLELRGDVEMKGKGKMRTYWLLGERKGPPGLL
Summary of the method: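 cGMP-sensor HEK293/hNpr2 cells; 2% GloSensor reagent 2 h RT; compounds 30 min; baseline luminescence read; 1 nM hNppC agonist 20 min RT; final luminescence read by CCD camera. Antagonism = reduced post-agonist signal.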

OC1C(O)C(O)C(O)C(O)C1O (configuration not stated)
inactive: Potency [1] | outcome [2] | Potency [3] | Potency [4] | Potency [5]

NS(=O)(=O)Cc1noc2ccccc12
106%: growth, % of control [6]
inactive: Potency [1] | outcome [2] | Potency [3] | Potency [4] | Potency [5]

CCN(CC)CCNC(=O)c1cc(Br)c(N)cc1OC
inactive: Potency [1] | outcome [2] | Potency [3] | Potency [4] | Potency [5]

CCOC(=O)[C@H](CCc1ccccc1)N[C@@H](C)C(=O)N1[C@H](C(=O)O)C[C@@H]2CCC[C@@H]21
inactive: Potency [1] | outcome [2] | Potency [3] | Potency [4] | Potency [5]

O=C(O)C(Cc1cc(I)c(O)c(I)c1)c1ccccc1 (configuration not stated)
inactive: Potency [1] | outcome [2] | Potency [3] | Potency [4] | Potency [5]

N#CCC(=O)NN
inactive: Potency [1] | outcome [2] | Potency [3] | Potency [4] | Potency [5]

COc1cc(C(=O)N2CCCCCCC2)cc(OC)c1OC
inactive: Potency [1] | outcome [2] | Potency [3] | Potency [4] | Potency [5]

O=C1C(=O)c2ccccc2C(O)=C1C1CCC(c2ccc(Cl)cc2)CC1 (configuration not stated)
inactive: Potency [1] | outcome [2] | Potency [3] | Potency [4]
5.96%: growth, % of control [6]

CN1CCN(c2cc3c(cc2F)c(=O)c(C(=O)O)cn3-c2ccc(F)cc2)CC1
inactive: Potency [1] | Potency [3] | Potency [4]

Cc1cc(-c2ccccc2)nnc1NCCN1CCOCC1
inactive: Potency [1] | outcome [2] | Potency [3] | Potency [4] | Potency [5]

C[C@H]1[C@H]2CC[C@H]3[C@@H]4CC=C5C[C@@H](N(C)C)CC[C@]5(C)[C@H]4CC[C@]23CN1C
inactive: Potency [1] | outcome [2] | Potency [3] | Potency [4] | Potency [5]

CCCCCCCCCCCCCCCC(=O)O
inactive: Potency [1] | outcome [2] | Potency [3] | Potency [4] | Potency [5]

Nc1ccc(C(=O)NCC(=O)O)cc1
inactive: Potency [1] | outcome [2] | Potency [3] | Potency [4] | Potency [5]

CC1=C(C(=O)O)N2C(=O)[C@@H](NC(=O)[C@H](N)c3ccccc3)[C@H]2SC1
inactive: Potency [1] | outcome [2] | Potency [3] | Potency [4] | Potency [5]

NC(N)=NCc1cccc(I)c1
inactive: Potency [1] | outcome [2] | Potency [3] | Potency [4] | Potency [5] | outcome [7] | outcome [8] | outcome [9]

C=C[C@H]1CN2CC[C@H]1C[C@H]2[C@H](O)c1ccnc2ccc(OC)cc12
inactive: Potency [1] | outcome [2] | Potency [3] | Potency [4] | Potency [5]

CCCCCCCCCCCCOCCOCCOCCOCCOCCOCCOCCOCCOCCO
inactive: Potency [1] | outcome [2] | Potency [3] | Potency [4]
active: Potency [5] 3.26 µM

CCN(CC)CCOc1ccc2c(c1)C(=O)c1cc(OCCN(CC)CC)ccc1-2
inactive: Potency [1] | Potency [3] | Potency [4]

CCCCCCCC/C=C\CCCCCCCCN
inactive: Potency [1] | outcome [2] | Potency [3] | Potency [4] | Potency [5]

CC(C)(C)NC[C@H](O)COc1nsnc1N1CCOCC1
inactive: Potency [1] | outcome [2] | Potency [3] | Potency [4] | Potency [5] | outcome [7] | outcome [8] | outcome [9]

C#C[C@]1(O)CC[C@H]2[C@@H]3CCC4=Cc5oncc5C[C@]4(C)[C@H]3CC[C@@]21C
inactive: Potency [1] | outcome [2] | Potency [3] | Potency [4]
active: Potency [5] 4.61 µM

Cc1cccc(C)c1NC(=O)CN1CCCC1
inactive: Potency [1] | outcome [2] | Potency [3] | Potency [4] | Potency [5]

OCc1ccccn1
inactive: Potency [1] | outcome [2] | Potency [3] | Potency [4] | Potency [5]

Cc1ccccc1OCC(O)CO (configuration not stated)
inactive: Potency [1] | outcome [2] | Potency [3] | Potency [4] | Potency [5]

CN1CCN(C2=Nc3ccccc3Sc3ccc(Cl)cc32)CC1
inactive: Potency [1] | Potency [3] | Potency [4]

CCNC(=O)/C=C/c1cccc(Br)c1
inactive: Potency [1] | outcome [2] | Potency [3] | Potency [4] | Potency [5]

CCCCNC(=O)NS(=O)(=O)c1ccc(N)cc1
inactive: Potency [1] | Potency [3] | Potency [4] | Potency [5]

C[C@@]12C(=O)OC(=O)[C@]1(C)C1CCC2O1
active: Potency [3] 0.501 µM | Potency [4] 0.698 µM | Potency [5] 3.12 µM
inactive: Potency [1]

CC[C@]12CCCN3CCc4c(n(c5ccccc45)C(=O)C1)[C@@H]32
inactive: Potency [1] | Potency [3] | Potency [4]
active: Potency [5] 5.56 µM and 5.8 µM

CCCCOC(=O)CC(CC(=O)OCCCC)(OC(C)=O)C(=O)OCCCC
inactive: Potency [1] | Potency [3] | Potency [4]

CCC(Cc1c(I)cc(I)c(N)c1I)C(=O)O (configuration not stated)
inactive: Potency [1] | Potency [3] | Potency [4] | Potency [5]

NCCNC(=O)c1ccc(Cl)cn1
inactive: Potency [1] | Potency [3] | Potency [4] | Potency [5]

C#C[C@]1(O)CC[C@H]2[C@@H]3CCc4cc(OC)ccc4[C@H]3CC[C@@]21C
inactive: outcome [2] | Potency [3] | Potency [4]
